Measurements reported in the supplement of paper PMC10849652.
The full data set covers some 7,900 targets. This sample favours those with a hit. About 0.6% of all pairs of compound and target were hits. A number with no mark means an inactive call.

What was measured:
Assay in all cases: log2 fold change, soluble protein after heating vs DMSO (PISA); higher = thermal stabilisation; K562 cells, 10 uM, 30 min; active = over 0.2 and 3.5 SD of the protein, either way, in both replicates (recomputed)
bafetinib = compound: Cc1ccc(NC(=O)c2ccc(CN3CC[C@H](N(C)C)C3)c(C(F)(F)F)c2)cc1Nc1nccc(-c2cncnc2)n1 [bafetinib]
Summary of the method: (§1)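 Soluble protein was defined as the supernatant after 21,000xg for 90 min. It came from K562 cells at 2×10^6 cells/mL given 10 μM compound for 30 min, heated in aliquots for 3 min across 48°C-58°C, pooled, and extracted in PBS with 0.5% NP-40 at 4°C, and was quantified by TMTpro 16plex LC-MS/MS with equalised channel sums. Thermal stability against control samples, from duplicates, is reported as log2 fold change.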

[1] = compound: Cc1cccc(CC(=O)N2CCc3c2ccc(-c2cn(C)c4ncnc(N)c24)c3F)n1
Summary of the method: as §1

nilotinib = compound: Cc1cn(-c2cc(NC(=O)c3ccc(C)c(Nc4nccc(-c5cccnc5)n4)c3)cc(C(F)(F)F)c2)cn1 [nilotinib]
Summary of the method: as §1

[2] = compound: Cc1nc(Nc2n[nH]c3c2CN(C(=O)N[C@H](CN(C)C)c2ccccc2)C3(C)C)c2sccc2n1
Summary of the method: as §1

dasatinib = compound: Cc1nc(Nc2ncc(C(=O)Nc3c(C)cccc3Cl)s2)cc(N2CCN(CCO)CC2)n1 [dasatinib]
Summary of the method: as §1

[3] = compound: Cc1ncc(-c2ccnc(Nc3ccc(S(C)(=O)=O)cc3)n2)n1C(C)C
Summary of the method: as §1

[4] = compound: Cn1cc(-c2ccc3c(c2)CCN3C(=O)Cc2cccc(C(F)(F)F)c2)c2c(N)ncnc21
Summary of the method: as §1

[5] = compound: Cn1cc(-c2ccc3nnc(C(F)(F)c4ccc5ncccc5c4)n3n2)cn1
Summary of the method: as §1

tipifarnib = compound: Cn1cncc1[C@@](N)(c1ccc(Cl)cc1)c1ccc2c(c1)c(-c1cccc(Cl)c1)cc(=O)n2C [tipifarnib]
Summary of the method: as §1

mubritinib = compound: FC(F)(F)c1ccc(/C=C/c2nc(COc3ccc(CCCCn4ccnn4)cc3)co2)cc1 [mubritinib]
Summary of the method: as §1

Chain of UniProt Q9BRA0 (Q9BRA0 whole entry, looked up): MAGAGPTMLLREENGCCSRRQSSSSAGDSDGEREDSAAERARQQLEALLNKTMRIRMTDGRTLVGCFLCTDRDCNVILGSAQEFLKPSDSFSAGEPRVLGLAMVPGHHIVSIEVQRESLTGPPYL
Chain of UniProt P48645 (P48645 whole entry, looked up): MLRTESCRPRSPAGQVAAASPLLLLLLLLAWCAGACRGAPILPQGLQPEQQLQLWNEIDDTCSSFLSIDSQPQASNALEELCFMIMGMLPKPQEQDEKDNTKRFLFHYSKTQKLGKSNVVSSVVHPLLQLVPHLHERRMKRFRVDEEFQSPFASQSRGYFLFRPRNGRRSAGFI
Chain of UniProt Q9BUK6 (Q9BUK6 whole entry, looked up): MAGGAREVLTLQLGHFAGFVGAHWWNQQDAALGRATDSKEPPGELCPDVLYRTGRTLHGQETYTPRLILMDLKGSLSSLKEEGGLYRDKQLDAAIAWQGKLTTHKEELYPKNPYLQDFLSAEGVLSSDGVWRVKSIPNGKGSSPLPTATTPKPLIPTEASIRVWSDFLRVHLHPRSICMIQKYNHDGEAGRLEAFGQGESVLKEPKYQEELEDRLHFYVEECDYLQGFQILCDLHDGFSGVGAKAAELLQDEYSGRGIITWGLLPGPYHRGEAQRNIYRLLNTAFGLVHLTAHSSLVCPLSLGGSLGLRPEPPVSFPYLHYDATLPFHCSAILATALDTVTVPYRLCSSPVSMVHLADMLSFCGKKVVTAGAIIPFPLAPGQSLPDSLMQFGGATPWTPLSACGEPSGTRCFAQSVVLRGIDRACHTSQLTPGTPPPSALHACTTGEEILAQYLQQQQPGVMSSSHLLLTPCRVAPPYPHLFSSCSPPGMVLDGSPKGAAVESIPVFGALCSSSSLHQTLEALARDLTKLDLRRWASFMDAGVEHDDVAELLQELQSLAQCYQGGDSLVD
Chain of UniProt Q96I59 (Q96I59 whole entry, looked up): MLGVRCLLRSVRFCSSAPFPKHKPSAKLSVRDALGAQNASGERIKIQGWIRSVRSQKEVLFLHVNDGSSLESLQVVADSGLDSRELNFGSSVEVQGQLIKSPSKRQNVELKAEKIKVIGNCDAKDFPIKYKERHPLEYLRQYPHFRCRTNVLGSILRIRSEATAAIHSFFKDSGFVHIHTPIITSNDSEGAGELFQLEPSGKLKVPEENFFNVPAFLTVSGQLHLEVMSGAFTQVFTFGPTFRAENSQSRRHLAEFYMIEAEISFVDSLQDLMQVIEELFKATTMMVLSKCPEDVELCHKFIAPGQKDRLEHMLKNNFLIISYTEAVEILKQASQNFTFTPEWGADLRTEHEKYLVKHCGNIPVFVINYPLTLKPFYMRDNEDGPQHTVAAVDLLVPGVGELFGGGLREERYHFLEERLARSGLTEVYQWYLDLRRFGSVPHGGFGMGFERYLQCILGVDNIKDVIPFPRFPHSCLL
Chain of UniProt P03905 (P03905 whole entry, looked up): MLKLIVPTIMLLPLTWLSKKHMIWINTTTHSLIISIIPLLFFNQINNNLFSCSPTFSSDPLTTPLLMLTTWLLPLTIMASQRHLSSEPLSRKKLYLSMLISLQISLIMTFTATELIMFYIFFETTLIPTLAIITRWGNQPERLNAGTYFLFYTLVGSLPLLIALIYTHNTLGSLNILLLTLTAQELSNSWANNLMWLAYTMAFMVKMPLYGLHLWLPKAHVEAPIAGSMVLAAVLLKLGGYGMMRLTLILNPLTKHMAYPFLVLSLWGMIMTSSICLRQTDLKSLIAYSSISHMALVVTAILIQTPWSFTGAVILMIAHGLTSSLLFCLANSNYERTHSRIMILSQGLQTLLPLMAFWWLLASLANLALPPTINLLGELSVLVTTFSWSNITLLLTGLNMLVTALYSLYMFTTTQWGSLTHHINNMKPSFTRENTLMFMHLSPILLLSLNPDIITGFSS
Chain of UniProt Q9Y2X3 (Q9Y2X3 whole entry, looked up): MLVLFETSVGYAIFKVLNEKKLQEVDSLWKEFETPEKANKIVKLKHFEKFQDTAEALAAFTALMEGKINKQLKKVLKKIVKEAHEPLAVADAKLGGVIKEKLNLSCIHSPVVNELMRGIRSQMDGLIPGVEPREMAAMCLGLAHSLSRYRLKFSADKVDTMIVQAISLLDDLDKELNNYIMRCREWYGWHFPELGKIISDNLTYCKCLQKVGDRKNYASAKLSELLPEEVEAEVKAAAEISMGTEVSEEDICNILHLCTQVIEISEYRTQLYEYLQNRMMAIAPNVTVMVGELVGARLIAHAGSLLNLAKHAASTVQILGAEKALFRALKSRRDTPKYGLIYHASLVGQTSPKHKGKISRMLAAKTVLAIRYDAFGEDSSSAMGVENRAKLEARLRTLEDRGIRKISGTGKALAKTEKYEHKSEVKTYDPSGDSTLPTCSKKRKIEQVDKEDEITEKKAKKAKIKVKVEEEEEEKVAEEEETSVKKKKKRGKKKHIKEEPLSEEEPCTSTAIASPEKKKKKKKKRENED
Chain of UniProt Q9H3L0 (Q9H3L0 whole entry, looked up): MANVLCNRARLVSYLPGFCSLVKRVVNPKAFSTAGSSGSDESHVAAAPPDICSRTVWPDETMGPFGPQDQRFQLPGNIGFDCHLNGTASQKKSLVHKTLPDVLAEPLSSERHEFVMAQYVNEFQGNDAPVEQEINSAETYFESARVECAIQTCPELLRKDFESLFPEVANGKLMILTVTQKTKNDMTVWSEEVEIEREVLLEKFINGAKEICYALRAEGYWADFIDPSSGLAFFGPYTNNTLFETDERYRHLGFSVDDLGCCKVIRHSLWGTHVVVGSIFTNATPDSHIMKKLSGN
Chain of UniProt Q9NR45 (Q9NR45 whole entry, looked up): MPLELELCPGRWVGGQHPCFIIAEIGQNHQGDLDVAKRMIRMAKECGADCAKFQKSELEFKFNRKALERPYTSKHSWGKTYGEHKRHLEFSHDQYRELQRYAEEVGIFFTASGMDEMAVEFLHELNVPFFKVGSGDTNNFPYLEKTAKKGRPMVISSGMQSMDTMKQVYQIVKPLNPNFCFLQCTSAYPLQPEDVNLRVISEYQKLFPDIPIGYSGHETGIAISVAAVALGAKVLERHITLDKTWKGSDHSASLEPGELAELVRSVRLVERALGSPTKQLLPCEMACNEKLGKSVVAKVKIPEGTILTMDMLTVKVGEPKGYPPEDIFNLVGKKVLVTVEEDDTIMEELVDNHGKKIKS
Chain of UniProt Q15021 (Q15021 whole entry, looked up): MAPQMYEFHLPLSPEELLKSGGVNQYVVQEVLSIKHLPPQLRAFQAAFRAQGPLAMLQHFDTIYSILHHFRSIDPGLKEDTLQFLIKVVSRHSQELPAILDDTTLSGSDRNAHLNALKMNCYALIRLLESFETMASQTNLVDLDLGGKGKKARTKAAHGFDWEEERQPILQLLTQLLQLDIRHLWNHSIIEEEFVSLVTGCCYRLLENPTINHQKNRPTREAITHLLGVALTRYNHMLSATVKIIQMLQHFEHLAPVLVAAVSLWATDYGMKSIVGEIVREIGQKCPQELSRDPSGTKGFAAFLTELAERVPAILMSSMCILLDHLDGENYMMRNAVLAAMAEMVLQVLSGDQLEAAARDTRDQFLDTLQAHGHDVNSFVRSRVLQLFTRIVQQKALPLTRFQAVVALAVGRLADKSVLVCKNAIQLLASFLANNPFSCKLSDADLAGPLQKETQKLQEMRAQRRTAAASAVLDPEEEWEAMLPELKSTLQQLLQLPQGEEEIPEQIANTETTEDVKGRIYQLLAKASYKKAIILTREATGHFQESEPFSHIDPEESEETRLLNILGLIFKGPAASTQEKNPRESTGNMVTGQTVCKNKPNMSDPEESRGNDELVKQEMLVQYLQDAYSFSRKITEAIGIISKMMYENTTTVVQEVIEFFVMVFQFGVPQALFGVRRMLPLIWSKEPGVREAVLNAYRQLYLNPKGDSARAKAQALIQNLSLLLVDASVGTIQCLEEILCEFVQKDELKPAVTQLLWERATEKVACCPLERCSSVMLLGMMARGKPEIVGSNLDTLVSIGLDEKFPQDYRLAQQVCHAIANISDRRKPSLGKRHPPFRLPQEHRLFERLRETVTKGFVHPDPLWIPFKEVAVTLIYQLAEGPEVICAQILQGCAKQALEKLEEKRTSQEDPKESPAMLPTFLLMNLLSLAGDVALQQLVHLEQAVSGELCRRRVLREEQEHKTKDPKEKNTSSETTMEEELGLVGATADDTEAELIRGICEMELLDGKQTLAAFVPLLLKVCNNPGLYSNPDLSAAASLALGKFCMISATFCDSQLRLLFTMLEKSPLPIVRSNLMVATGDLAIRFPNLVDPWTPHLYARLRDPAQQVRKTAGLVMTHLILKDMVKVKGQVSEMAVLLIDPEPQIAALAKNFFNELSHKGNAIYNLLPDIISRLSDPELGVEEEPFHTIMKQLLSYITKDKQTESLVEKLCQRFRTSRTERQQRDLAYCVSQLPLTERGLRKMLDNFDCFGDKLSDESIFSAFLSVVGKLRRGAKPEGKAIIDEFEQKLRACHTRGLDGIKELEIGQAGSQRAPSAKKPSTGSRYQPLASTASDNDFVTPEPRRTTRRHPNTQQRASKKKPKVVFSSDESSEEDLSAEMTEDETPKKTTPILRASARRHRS
Chain of UniProt P56556 (P56556 whole entry, looked up): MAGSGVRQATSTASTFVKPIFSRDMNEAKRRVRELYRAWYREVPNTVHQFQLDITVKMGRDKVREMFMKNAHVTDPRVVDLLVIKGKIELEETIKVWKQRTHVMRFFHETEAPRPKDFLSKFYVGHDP
Chain of UniProt P51948 (P51948 whole entry, looked up): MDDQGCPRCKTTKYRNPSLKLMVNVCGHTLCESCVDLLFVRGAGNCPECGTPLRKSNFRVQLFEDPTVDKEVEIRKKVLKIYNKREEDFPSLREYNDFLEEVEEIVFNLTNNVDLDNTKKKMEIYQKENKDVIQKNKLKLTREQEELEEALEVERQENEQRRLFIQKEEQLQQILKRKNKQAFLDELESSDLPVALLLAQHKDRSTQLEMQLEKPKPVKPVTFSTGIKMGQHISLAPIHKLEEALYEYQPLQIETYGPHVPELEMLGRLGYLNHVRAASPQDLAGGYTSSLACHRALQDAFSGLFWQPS
Chain of UniProt O95182 (O95182 whole entry, looked up): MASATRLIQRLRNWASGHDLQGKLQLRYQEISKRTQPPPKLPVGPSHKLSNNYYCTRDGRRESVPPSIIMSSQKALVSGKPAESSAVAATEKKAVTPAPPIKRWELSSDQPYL

Row | Target | log2 fold change (bafetinib) | log2 fold change [1] | log2 fold change (nilotinib) | log2 fold change [2] | log2 fold change (dasatinib) | log2 fold change [3] | log2 fold change [4] | log2 fold change [5] | log2 fold change (tipifarnib) | log2 fold change (mubritinib)
1 | NDUFA7 (UniProt O95182) | -0.056 | 0.124 | 0.016 | -0.025 | -0.145 | -0.059 | -0.005 | -0.061 | 0.002 | 0.247 (active)
2 | NA, A0A2R8Y3M9 | -0.605 | 0.19 | 0.035 | -0.091 | -0.013 | 0.31 | 0.503 | -0.117 | 0.08 | –
3 | NCAPD2 (UniProt Q15021) | 0.03 | 0.045 | -0.078 | -0.071 | -0.159 | 0.08 | -0.035 | 0.018 | -0.148 | 0.033
4 | NELFB isoform 2 (UniProt Q8WX92) | -0.088 | 0.046 | -0.135 | -0.123 | -0.189 | 0.05 | 0.032 | 0.014 | -0.081 | 0.03
5 | NMD3 (UniProt Q96D46) | 0.071 | 0.03 | 0.025 | 0.316 (active) | 0.014 | 0.123 | 0.083 | 0.028 | -0.107 | 0.083
6 | NANS (UniProt Q9NR45) | 0.04 | 0.05 | 0.069 | -0.007 | -0.018 | -0.018 | 0.05 | -0.017 | -0.067 | -0.023
7 | MRPS15 (UniProt P82914) | 0.126 | 0.159 | -0.33 | 0.056 | -0.046 | 0.07 | 0.05 | 0.032 | -0.105 | 0.172
8 | MRPS12 (UniProt O15235) | 0.269 | 0.146 | -0.161 | 0.073 | 0.062 | -0.024 | -0.045 | 0.111 | -0.082 | 0.143
9 | MIS12 (UniProt Q9H081) | -0.05 | 0.017 | -0.062 | -0.048 | -0.114 | 0.037 | -0.028 | 0.005 | 0.016 | 0.071
10 | NMU (UniProt P48645) | -0.01 | 0.152 | 0.011 | -0.022 | 0.16 | -0.012 | -0.394 | -0.11 | 0.276 | –
11 | NARS2 (UniProt Q96I59) | -0.108 | 0.034 | -0.063 | 0.069 | -0.05 | 0.005 | 0.084 | 0.047 | -0.004 | -0.009
12 | NDUFA7 (UniProt M0R0N0) | -0.052 | – | – | – | – | – | – | – | – | –
13 | MT-ND4 (UniProt P03905) | -0.016 | -0.118 | 0.006 | -0.033 | -0.009 | -0.003 | -0.004 | -0.045 | 0.173 | 0.05
14 | MNAT1 (UniProt P51948) | -0.072 | 0.011 | -0.033 | 0.023 | -0.002 | -0.031 | 0.018 | 0 | 0.025 | 0.032
15 | OSBPL8 (UniProt Q9BZF1) | 0.182 | 0.049 | 0.295 | -0.086 | 0.066 | -0.047 | -0.225 | -0.093 | -0.117 | 0.108
16 | PACS1 (UniProt Q6VY07) | 0.008 | 0.02 | 0.051 | 0.038 | 0.018 | -0.018 | -0.006 | -0.098 | -0.002 | -0.021

Row | Target | log2 fold change (bafetinib) | log2 fold change [1] | log2 fold change (nilotinib) | log2 fold change [2] | log2 fold change (dasatinib) | log2 fold change [3] | log2 fold change [4] | log2 fold change [5] | log2 fold change (tipifarnib) | log2 fold change (mubritinib)
17 | MYLK (UniProt Q15746) | 0.827 (active) | -0.063 | 0.856 (active) | 0.147 | 0.65 (active) | 0.136 | -0.107 | -0.128 | 0.047 | 0
18 | MSTO1 (UniProt Q9BUK6) | -0.03 | 0.028 | -0.057 | 0.033 | -0.174 | -0.005 | 0.064 | 0.037 | -0.096 | 0.011
19 | MRPS5 (UniProt P82675) | 0.153 | 0.159 | -0.287 | 0.118 | -0.073 | 0.067 | 0.039 | 0.087 | -0.13 | 0.22
20 | NCOA7 (UniProt Q8NI08) | -0.017 | 0.154 | -0.044 | -0.046 | -0.144 | -0.039 | 0.085 | 0.004 | -0.125 | 0.054
21 | MRPS35 (UniProt P82673) | 0.038 | 0.115 | -0.134 | 0.088 | -0.004 | -0.071 | -0.039 | 0.017 | 0.024 | 0.091
22 | MYO19 (UniProt Q96H55) | 0.007 | -0.068 | -0.022 | -0.045 | -0.111 | 0.038 | -0.099 | -0.069 | 0.048 | –
23 | MRPS27 isoform 2 (UniProt Q92552) | 0.181 | 0.099 | -0.083 | 0.021 | -0.104 | -0.049 | 0.022 | 0.033 | -0.112 | 0.119
24 | NELFA (UniProt Q9H3P2) | -0.145 | 0.027 | 0.032 | -0.311 | -0.112 | -0.152 | 0.015 | 0.018 | -0.141 | -0.034
25 | NOP2 isoform 4 (UniProt P46087) | 0.274 | -0.065 | 0.111 | 0.066 | 0.344 | 0.096 | -0.568 | -0.319 | 0.214 | -0.304
26 | MMADHC (UniProt Q9H3L0) | 0.038 | 0.054 | -0.068 | -0.173 | -0.155 | 0.023 | -0.138 | -0.063 | 0.024 | -0.005
27 | NAA38 isoform 2 (UniProt Q9BRA0) | 0 | -0.019 | -0.128 | 0.052 | -0.051 | -0.066 | 0.028 | -0.047 | -0.039 | -0.03
28 | NUP160 (UniProt Q12769) | -0.127 | 0.043 | -0.078 | -0.136 | -0.045 | -0.06 | -0.025 | -0.034 | -0.042 | -0.042
29 | NOP58 (UniProt Q9Y2X3) | 0.146 | -0.154 | 0.03 | -0.194 | 0.266 | -0.142 | -0.194 | -0.093 | 0.067 | -0.071
30 | NDUFA6 (UniProt P56556) | 0.128 | 0.301 | -0.151 | 0.021 | -0.088 | 0.027 | 0.089 | 0.081 | -0.173 | 0.184
31 | MRPS17 (UniProt Q9Y2R5) | 0.264 | -0.01 | -0.314 | 0.067 | -0.122 | -0.012 | -0.052 | 0.035 | -0.088 | 0.179
